Values joined by “and” are separate entries in the source; they are usually repeats but may differ in a detail not shown here. Equal entries are not always repeated. A number with no mark means an inactive call. Results filed as inconclusive are left out. A call without a number means that no potency is given here. Active and inactive are the calls of the source. Unless noted, calls come from the whole dose curve; as a rule, active = well fitted curve in the direction sought with a large enough effect; inconclusive = small, poorly fitted or top-dose-only effect, or another doubt; inactive = no such curve, though single readings can be large; an effect the other way counts as inactive or inconclusive.
Columns and labels:
[1] = Cell Viability - MRC5 (AID 434; calls by dose curve;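 note: potency is the fitted concentration of half-maximal effect; cells exposed to compound for 40 hours at 37 °C; potency reflects cytotoxicity seen as loss of intracellular ATP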); settings: MRC5 lung fibroblast viability, qHTS
How it was run: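 Decrease in intracellular ATP, quantified by luciferase light output, reflects compound toxicity toward MRC5 cells exposed for 40 hr in complete culture medium. Concentration-response curves, scaled between DMSO and 100 uM tamoxifen, gave AC50 values.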

[2] = Cellular Toxicity (caspase-3) BJ (AID 658); settings: BJ fibroblasts, luminescence, normalized: DMSO 0%, staurosporine 100%; series mostly up to 91.7 µM
How it was run: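 Plated BJ cells (1000/well) rested 5 hr, received compound for 16 hr at 37 °C, then Caspase-Glo 3/7 reagent for 1 hr at room temperature before luminescence reading.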

[3] = Cellular Toxicity (caspase-3) H-4-II-E (AID 663); settings: H-4-II-E rat hepatoma; Potency: caspase-3 activation; series mostly up to 92.2 µM;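 note: cells exposed to compound for 16 hr before readout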
How it was run: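 Caspase 3/7 activation measured in H-4-II-E cells in complete culture medium after 16 hr treatment at 37 °C, using luciferase-coupled substrate readout; AC50 values come from Hill-equation fits of normalized concentration-response data.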

[4] = biological target: Cytochrome P450 3A4 (Homo sapiens) (UniProt P08684); test: qHTS Assay for Inhibitors and Substrates of Cytochrome P450 3A4 (AID 884); settings: recombinant CYP3A4, Luciferin-PPXE luminescence; series mostly up to 57.1 µM; note: nearly all actives have a fitted effect of over 50% in size; note: potency is the fitted concentration of half-maximal effect
How it was run: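 Luminescent readout of luciferin produced by CYP3A4 (20 nM) dealkylation of Luciferin-PPXE, 25 uM (its KM). NADPH-driven reaction ran 60 min at RT after 10 min compound preincubation; data scaled to 57 uM ketoconazole as 100% inhibition.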

[5] = Cell Viability - LYMP1-002 - Assay at 16 hr (AID 948); settings: LYMP1-002 lymphoblastoid cell viability; series mostly up to 92.2 µM
How it was run: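 Human lymphoblastoid cells (LYMP1-002), 2500/well, were preincubated 5 hr at 37 C, then exposed to compounds for 16 hr at 37 C in complete medium. Cellular ATP was read by CellTiter-Glo luminescence after 30 min at room temperature; AC50 from Hill fits.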

[6] = MultiTox-Fluor Cytotoxicity Assay - LYMP1-003 - Dead Cells (AID 961); settings: LYMP1-003 lymphoblastoid cells, dead-cell protease fluorescence; series mostly up to 92.2 µM; note: nearly all actives have a fitted effect of over 70% in size; note: potency is the fitted concentration of half-maximal effect
How it was run: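 LYMP1-003 human lymphoblastoid cells (2500/well) exposed to compound 16 h at 37 C in complete medium; dead-cell protease read with bis-AAF-R110 fluorescence (Ex/Em 485/520) after 60 min at room temperature. Normalized to DMSO and 15 uM tetraoctylammonium bromide; AC50 from Hill fit.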

[7] = Cell Viability - LYMP2-003 (AID 965); settings: LYMP2-003 lymphoblastoid cell viability; series mostly up to 92.2 µM;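 note: cells exposed to compounds for 24 h before reading; nearly all actives have a fitted effect of over 50% in size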
How it was run: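 Human lymphoblastoid cells (2500/well) were pre-incubated 5 hr at 37 C, then exposed to compounds over a concentration range for 24 hr at 37 C. Intracellular ATP was read by CellTiter-Glo luminescence; AC50 came from Hill-equation fits.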

[8] = Cell Viability - LYMP2-011 (AID 969); settings: LYMP2-011 lymphoblastoid cells viability; series mostly up to 92.2 µM; note: nearly all actives have a fitted effect of over 60% in size
How it was run: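 Luminescent ATP read-out (CellTiter-Glo, 30 min RT) after 24 hr compound exposure at 37 C in human lymphoblastoid cells, 2500 cells/well. Decreasing ATP indicates cytotoxicity; AC50 from standard Hill fit.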

[9] = Cell Viability - LYMP2-013 (AID 970); settings: LYMP2-013 lymphoblastoid cells viability; series mostly up to 92.2 µM; note: nearly all actives have a fitted effect of over 55% in size
How it was run: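 CellTiter-Glo luminescence (cellular ATP) read after 30 min at RT. Cells: human lymphoblastoid line, 2500/well, 24 hr compound exposure at 37 C. Tetraoctylammonium bromide positive control; AC50 via standard Hill fit of qHTS titrations.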

[10] = Cell Viability - LYMP1-002 - Assay at 24 hr (AID 993); settings: LYMP1-002 lymphoblastoid cells viability; series mostly up to 92.2 µM
How it was run: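 CellTiter-Glo luminescence (intracellular ATP) after 24 h compound exposure, 37 C, in LYMP1-002 human lymphoblastoid cells; decreased ATP taken as cytotoxicity. AC50 from standard Hill fit of concentration-response curves.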

[11] = qHTS assay for small molecule disruptors of the mitochondrial membrane potential - 1 hr assay (AID 651754; calls by dose curve; note: nearly all actives have a fitted effect of over 35% in size; note: potency is the fitted concentration of half-maximal effect); settings: series mostly up to 92.2 µM
How it was run: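 Read-out: dye fluorescence at 490 nm ex/535 nm em (monomers) and 540 nm ex/590 nm em (aggregates) in HepG2 cells. Compound exposure 1 hr at 37C, followed by 30 min dye loading.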

[12] = qHTS assay for small molecule disruptors of the mitochondrial membrane potential - 5 hr assay (AID 651755; calls by dose curve; note: nearly all actives have a fitted effect of over 40% in size; note: potency is the fitted concentration of half-maximal effect); settings: JC-1-type ratio dye; series mostly up to 92.2 µM
How it was run: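 Seed HepG2 overnight, add compound, incubate 5 hr at 37C and 5% CO2, stain 30 min with Mito-MPS, then measure monomer (490/535 nm) and aggregate (540/590 nm) fluorescence.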

[13] = qHTS assay for environmental chemicals that activate the Aryl hydrocarbon Receptor (AhR) signaling pathway (AID 651777); settings: 1A2-DRE human hepatoma cells, luciferase, 24 h; activation: hits give high values; note: nearly all actives have a fitted effect of over 15% in size
How it was run: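 1A2-DRE human hepatoma reporter line; 1,200 cells/well; cmpd or DMSO 24 h, 37 C/5% CO2; One-Glo 30 min RT; luciferase lum.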

[14] = biological target: Nuclear receptor ROR-gamma (Homo sapiens) (UniProt P51449); test: qHTS assay for small molecule antagonists of the retinoid-related orphan receptor gamma (ROR-gamma) signaling pathway (AID 651802); settings: ROR-gamma antagonist cell reporter assay; series mostly up to 92.2 µM;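 note: CHO cells with doxycycline-induced ROR-gamma expression; luciferase reporter luminescence driven by ROR response element; nearly all actives have a fitted effect of over 60% in size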
How it was run: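 Luciferase read-out: ONE-Glo luminescence after 30 min at room temperature, following 16hr doxycycline induction at 37C, 5% CO2 of CHO cells with TET-inducible ROR and RORE-LUC reporter; decreased luminescence = reduced reporter activity.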

[15] = qHTS assay for small molecule activators of the human pregnane X receptor (PXR) signaling pathway (AID 720659; call rule not given here); settings: DPX-2 HepG2 CYP3A4-luciferase, 24 h; series mostly up to 92.3 µM
[16] = Cellular Toxicity (caspase-3) HUV-EC-C (AID 656); settings: HUV-EC-C cells, caspase-3 activation (apoptosis), vehicle = 0, 100 µM tamoxifen = 100%; series mostly up to 92.2 µM
How it was run: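 HUV-EC-C endothelial cells, 1000/well, were pre-incubated 5 hr at 37°C, then exposed to compounds for 16 hr at 37°C. Caspase-Glo 3/7 luminescence was read after 20 min at room temperature. AC50 came from Hill fits, normalized to DMSO and 100 uM tamoxifen.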

[17] = Cellular Toxicity (caspase-3) Mesangial (AID 660); settings: mesangial cells, normalized: DMSO 0%, 100 µM tamoxifen 100%; series mostly up to 91.7 µM;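 note: combined caspase 3 and 7 activity read by Caspase-Glo luminescence; cells exposed to compound for 16 h before the caspase read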
How it was run: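 Luminescent Caspase-Glo 3/7 readout (aminoluciferin substrate cleavage, 20 min RT) after 16 h compound exposure at 37 °C of normal human mesangial cells. Signal increase normalized between DMSO basal and 100 uM tamoxifen; Hill-equation AC50.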

[18] = Cell Viability - LYMP2-026 (AID 989); settings: LYMP2-026 lymphoblastoid cell viability, qHTS; series mostly up to 92.2 µM; note: nearly all actives have a fitted effect of over 50% in size
How it was run: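 qHTS cytotoxicity: 2500 cells/well, 5 hr 37 C, compound 24 hr 37 C, CellTiter-Glo 30 min RT, luminescence. Tetraoctylammonium bromide positive control. AC50 via standard Hill fit.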

[19] = biological target: Nuclear receptor subfamily 1 group I member 2 (Rattus norvegicus) (UniProt Q9R1A7); test: qHTS assay for small molecule activators of the rat pregnane X receptor (rPXR) signaling pathway (AID 651751; call rule not given here); settings: rPXR reporter cells, luciferase (One-Glo), 24 h
[20] = biological target: Peroxisome proliferator-activated receptor alpha (Homo sapiens) (UniProt Q07869); test: qHTS assay for small molecule agonists of the peroxisome proliferator-activated receptor alpha (PPARalpha) signaling pathway (AID 651778); settings: PathHunter PPARalpha complementation, chemiluminescence, 6 h; hits give high values
How it was run: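 Cells plated at 2,000/well and held overnight at 37 C, 5% CO2, then compound added by pin tool for 6 hr; after PathHunter detection reagent and 60 min at room temperature, chemiluminescence from enzyme complementation was read.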

Sequence of Cytochrome P450 3A4 (Homo sapiens) (P08684 whole entry, looked up): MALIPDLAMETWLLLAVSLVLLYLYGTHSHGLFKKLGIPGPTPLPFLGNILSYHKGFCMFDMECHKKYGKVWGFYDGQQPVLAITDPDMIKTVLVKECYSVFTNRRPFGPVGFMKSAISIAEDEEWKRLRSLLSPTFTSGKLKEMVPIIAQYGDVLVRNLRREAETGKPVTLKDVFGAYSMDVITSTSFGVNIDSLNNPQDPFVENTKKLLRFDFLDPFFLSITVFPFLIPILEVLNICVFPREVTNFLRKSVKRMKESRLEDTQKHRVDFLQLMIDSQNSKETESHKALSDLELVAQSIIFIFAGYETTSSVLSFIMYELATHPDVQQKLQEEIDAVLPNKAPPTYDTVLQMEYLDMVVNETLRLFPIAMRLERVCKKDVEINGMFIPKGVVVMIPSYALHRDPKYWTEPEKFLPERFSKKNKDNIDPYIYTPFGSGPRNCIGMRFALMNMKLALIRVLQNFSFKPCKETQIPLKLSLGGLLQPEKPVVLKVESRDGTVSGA
Sequence of Peroxisome proliferator-activated receptor alpha (Homo sapiens) (Q07869 whole entry, looked up): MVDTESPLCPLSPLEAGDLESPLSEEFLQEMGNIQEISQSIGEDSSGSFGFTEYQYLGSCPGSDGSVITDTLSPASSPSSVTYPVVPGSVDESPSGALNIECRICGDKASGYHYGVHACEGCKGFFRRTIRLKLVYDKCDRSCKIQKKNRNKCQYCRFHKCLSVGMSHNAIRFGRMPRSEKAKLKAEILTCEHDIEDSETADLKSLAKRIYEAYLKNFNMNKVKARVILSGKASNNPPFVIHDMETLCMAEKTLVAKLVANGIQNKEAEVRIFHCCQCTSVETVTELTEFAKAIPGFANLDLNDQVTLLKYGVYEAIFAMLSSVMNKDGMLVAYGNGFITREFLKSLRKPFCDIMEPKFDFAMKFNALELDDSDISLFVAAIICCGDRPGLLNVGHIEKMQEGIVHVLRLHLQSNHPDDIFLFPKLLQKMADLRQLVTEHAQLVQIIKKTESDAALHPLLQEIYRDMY
Sequence of Nuclear receptor ROR-gamma (Homo sapiens) (P51449 whole entry, looked up): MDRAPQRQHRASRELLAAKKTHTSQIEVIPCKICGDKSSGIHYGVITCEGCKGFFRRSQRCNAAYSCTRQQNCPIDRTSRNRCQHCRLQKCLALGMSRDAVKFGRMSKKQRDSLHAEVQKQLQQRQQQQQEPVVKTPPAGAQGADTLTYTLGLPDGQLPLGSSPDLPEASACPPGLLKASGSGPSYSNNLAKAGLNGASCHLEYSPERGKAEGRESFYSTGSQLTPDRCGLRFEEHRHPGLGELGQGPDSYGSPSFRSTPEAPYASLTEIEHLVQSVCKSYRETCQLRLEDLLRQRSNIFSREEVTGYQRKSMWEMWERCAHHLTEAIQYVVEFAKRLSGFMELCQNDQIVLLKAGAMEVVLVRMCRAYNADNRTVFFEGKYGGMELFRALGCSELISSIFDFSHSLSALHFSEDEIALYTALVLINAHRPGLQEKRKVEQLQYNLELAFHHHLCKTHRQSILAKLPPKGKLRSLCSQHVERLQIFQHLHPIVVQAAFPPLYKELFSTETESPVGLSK
Sequence of Nuclear receptor subfamily 1 group I member 2 (Rattus norvegicus) (Q9R1A7 whole entry, looked up): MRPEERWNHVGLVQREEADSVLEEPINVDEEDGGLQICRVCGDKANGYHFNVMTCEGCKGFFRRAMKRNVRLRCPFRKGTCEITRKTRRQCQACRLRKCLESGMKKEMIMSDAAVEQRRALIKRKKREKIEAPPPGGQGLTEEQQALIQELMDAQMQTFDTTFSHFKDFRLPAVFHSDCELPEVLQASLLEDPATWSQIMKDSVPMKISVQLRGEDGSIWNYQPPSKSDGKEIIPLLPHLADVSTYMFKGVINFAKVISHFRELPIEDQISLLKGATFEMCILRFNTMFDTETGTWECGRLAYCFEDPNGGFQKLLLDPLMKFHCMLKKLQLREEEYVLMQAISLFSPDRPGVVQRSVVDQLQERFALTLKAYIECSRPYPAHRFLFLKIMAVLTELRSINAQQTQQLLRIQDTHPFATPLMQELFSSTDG

| Structure (SMILES) | Potency [1] | outcome [2] | Potency [3] | Potency [4] | outcome [5] | Potency [6] | Potency [7] | Potency [8] | Potency [9] | Potency [10] | Potency [11] | Potency [12] | activation [13] | Potency [14] | outcome [15] | outcome [16] | outcome [17] | Potency [18] | max response [19] | max response [20] |
| --- | --- | --- | --- | --- | --- | --- | --- | --- | --- | --- | --- | --- | --- | --- | --- | --- | --- | --- | --- | --- |
| CCCCNC(=O)n1c(NC(=O)OC)nc2ccccc21 | > 92 µM | inactive | inactive | inactive | inactive | inactive | inactive | inactive | inactive | inactive | inactive | inactive | 8.93% and 9.96% | inactive | inactive |  |  |  |  |  |
| c1ccc(OCC2CO2)cc1 (centres undefined) | > 92 µM | inactive | inactive | inactive |  | inactive | inactive | inactive | inactive | inactive | inactive | inactive | 0.197% | inactive | inactive | inactive | inactive | inactive | -1.75% |  |
| Cc1ccc(N)c(N)c1 | > 92 µM |  | inactive |  | inactive | 15.8 µM (active) |  |  |  | inactive |  |  |  | inactive |  | inactive |  | inactive |  | -2.85% |
| Oc1ccc(Cl)c(Cl)c1 | > 92 µM | inactive | inactive | inactive | inactive | inactive | inactive | inactive | inactive |  | 33.5 µM (active) | 42.2 µM (active) | 1.35% |  | inactive | inactive | inactive | inactive | -0.245% | -3.58% |
| CCCCCCCCCCCCCl | > 92 µM | inactive | inactive | inactive | inactive | inactive | inactive |  | inactive | inactive | inactive | inactive | 1.8% |  | inactive | inactive | inactive |  | 3.36% | -2.89% |
| O=Cc1ccc2c(c1)OCO2 | > 92 µM | inactive | inactive | inactive | inactive | inactive | inactive |  | inactive | inactive | inactive | inactive | -0.902% | inactive | inactive | inactive | inactive | inactive | 2.27% | -6.34% |
| Nc1ccccc1-c1ccccc1 | > 92 µM | inactive | inactive | inactive | inactive | inactive | inactive | inactive | inactive | inactive |  |  | -0.114% | inactive | inactive |  | inactive | inactive | 0.403% | -2.98% |
| Nc1ccc(-c2ccccc2)cc1 | > 92 µM | inactive | inactive | 12.6 µM (active) | inactive |  | inactive | inactive | inactive | inactive |  |  | 12.6% | inactive | inactive | inactive | inactive |  |  | -0.418% |
| Cc1ccc2c(C)cccc2c1 | > 92 µM | inactive |  | inactive | inactive |  | inactive | inactive | inactive | inactive | inactive | inactive | -0.533% | inactive | inactive | inactive |  | inactive | -3.71% |  |
| O=[N+]([O-])c1ccc(Cl)c(Cl)c1Cl | > 92 µM | inactive |  | inactive |  | inactive |  | inactive | inactive |  |  | inactive | -1.85% | inactive | inactive |  | inactive | inactive | -4.87% | 10.7% |
| ClC=CCl | > 92 µM | inactive | inactive | inactive | inactive | inactive | inactive | inactive | inactive |  | inactive | inactive | 0.329% | inactive | inactive | inactive | inactive | inactive | -4.21% |  |
| N#CCBr | > 92 µM | inactive | inactive | inactive | inactive | inactive | inactive | inactive |  | inactive | inactive | inactive | 13.7% | inactive | inactive |  | inactive | inactive | -1.93% | -0.274% |
| COc1ccc(C=O)cc1 | > 92 µM | inactive | inactive | inactive | inactive | inactive | inactive | inactive | inactive | inactive |  |  | 0.954% | inactive | inactive |  | inactive | inactive | 2.55% | 2.57% |
| CCOC(=O)CC(SP(=O)(OC)OC)C(=O)OCC (centres undefined) | > 92 µM | inactive | inactive |  | inactive | inactive |  | inactive | inactive | inactive | inactive | inactive | 1.9% and 4.95% |  | inactive | inactive | inactive | inactive | -7.84% and -3.31% | -2.03% and -3.38% |
| O=[N+]([O-])c1cc(Cl)c(Cl)cc1Cl | > 92 µM | inactive |  | inactive | inactive | inactive | inactive |  |  | inactive | inactive | inactive | -0.111% | inactive | inactive | inactive | inactive |  | -0.165% | -8.71% |

— PubChem BioAssay (NCATS)
